# Compound activity from PubChem.
# Sfp inh: blocks B. subtilis Sfp PPTase activity | Biochemical Sfp PPTase activity, qHTS | actives 3.5% (n = 310,000) | Q9F4F7 | AID 1490 | Potency, µM, for inactives: largest response in the series, negative = inhibition, hits mostly inhibitors;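 further: the enzyme is Sfp with the accession as filed and its product quenches rhodamine fluorescence; 0% = enzyme reaction without inhibitor and -100% = no enzyme wells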
#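 Buffer: 50 mM Hepes-Na pH 7.6, 10 mM MgCl2, 0.01% Nonidet P-40, 0.01% BSA. Enzyme 15 nM, pre-exposed to compound 15 min; substrates then added and fluorescence change tracked over 30 min.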
# GCN5L2 inh: blocks human GCN5L2 histone acetyltransferase. actives 0.21% (n = 390,000). GCN5L2 HAT assay, ThioGlo1 CoA-SH fluorescence. Potency, µM (doses to about 58.9 µM), for inactives: at the highest dose activity change, negative = inhibition, most hits filed as inhibitors. AID 504327. Q92830
#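 qHTS, 1536-well. 20nM enzyme, pH 7.5 HEPES/EDTA/Tween-20 buffer; 15 min compound preinc., RT. Start: 75uM H3(1-25), 70uM AcCoA, 50uM ThioGlo1. Read Ex340/Em540 at t=0 (autofluorescence flag) and t=20 min.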
# rTrxR1 inhibitor: blocks rat thioredoxin reductase 1; O89049; recombinant rTrxR1, NADPH fluorescence consumption, selenite substrate; Potency, µM (titrated, usually from 114 µM), for inactives: top-dose activity change, negative = inhibition, actives largely listed as inhibitors; actives 1% (n = 390,000); AID 588453; further: nearly all actives have a fitted effect of over 65% in size
#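 Rat TrxR1 (90 nM in the dispensed reagent) was pre-reduced with 400 uM NADPH for 5 min at room temperature, then incubated with compound for 15 min. After 400 uM selenite was added, NADPH fluorescence (Ex 340/Em 450 nm) was followed for 8 min.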
# TrxR1 substrate: is turned over as a substrate by rat TrxR1; purified TrxR1 substrate turnover, NADPH consumption readout; O89049; AID 588456; Potency, µM (doses to about 114 µM), for inactives: at the top dose activity change, negative = substrate turnover; actives 0.01% (n = 390,000); further: nearly all actives have a fitted effect of over 50% in size
#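 Rat TrxR1, dispensed at 90 nM, was prereduced with 400 uM NADPH (final) for 5 min at ~22 deg C, then incubated with compound 15 min before 400 uM selenite. A first-read NADPH fluorescence drop versus no-compound background flagged substrates.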
# GLS inhibitor: blocks human kidney-isoform glutaminase activity; Potency, µM (series often up to 45.5 µM), for the others: at the highest dose activity change, negative = inhibition, actives largely listed as inhibitors; actives 0.21% (n = 410,000); O94925; AID 624170; GLS enzymatic activity, qHTS titration
# Target sequence (O94925 whole entry, looked up, canonical isoform): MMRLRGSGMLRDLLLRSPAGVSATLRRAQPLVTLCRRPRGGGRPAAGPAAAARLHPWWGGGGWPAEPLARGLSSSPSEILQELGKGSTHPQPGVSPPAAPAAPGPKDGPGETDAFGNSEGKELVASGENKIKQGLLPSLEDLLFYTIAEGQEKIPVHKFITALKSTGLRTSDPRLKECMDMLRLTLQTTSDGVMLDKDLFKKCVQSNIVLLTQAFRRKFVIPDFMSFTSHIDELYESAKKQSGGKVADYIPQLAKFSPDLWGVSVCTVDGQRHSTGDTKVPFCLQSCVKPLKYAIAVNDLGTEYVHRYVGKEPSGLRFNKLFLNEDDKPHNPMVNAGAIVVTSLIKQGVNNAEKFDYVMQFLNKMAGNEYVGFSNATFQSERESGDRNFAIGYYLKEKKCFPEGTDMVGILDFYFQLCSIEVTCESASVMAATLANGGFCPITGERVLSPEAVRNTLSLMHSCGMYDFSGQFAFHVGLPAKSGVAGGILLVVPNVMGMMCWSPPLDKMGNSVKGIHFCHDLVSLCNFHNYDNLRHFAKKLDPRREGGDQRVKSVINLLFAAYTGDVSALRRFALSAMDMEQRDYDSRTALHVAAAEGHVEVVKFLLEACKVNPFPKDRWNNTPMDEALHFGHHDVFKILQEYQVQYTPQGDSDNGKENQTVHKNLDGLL
#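 Glutamate formation by hKGA was monitored fluorometrically using coupled glutamate oxidase, HRP and Amplex Red. Substrate was added as 1 mM L-glutamine solution; incubation was 30 min at RT after an initial read.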
# VDR inhibitor: inhibitors of human vitamin D receptor; P11473; VDR-SRC2-3 peptide fluorescence polarization, 2 h; Potency, µM, for inactives: max response, negative = inhibition, usual class: inhibitors; actives 0.93% (n = 400,000)
#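 FP read-out; VDR + SRC2-3 coactivator peptide; 23 nl compound by pintool; 2 h RT incubation; reagents held at 4 deg C, protected from light.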
# An asterisk follows results filed as active; ? = inconclusive; · = no result shown; [ ] = remark or other dose. Compounds with a hit are over-represented: about 3.8% of the library has one in this group of screens. The call rests on the fitted dose curve; in most records, active means well fitted curve in the direction sought with a large enough effect; inconclusive means small, poorly fitted or top-dose-only effect, or another doubt; inactive means no such curve, though single readings can be large; an effect the other way counts as inactive or inconclusive. Unless noted, on the % scale 0 is the no-effect control and ±100 the full control effect; potency means the concentration at half of the fitted maximal effect.
SMILES,Sfp inh,GCN5L2 inh,rTrxR1 inhibitor,TrxR1 substrate,GLS inhibitor,VDR inhibitor
N#Cc1c(-c2ccccc2)cc(-c2ccccc2)nc1SCCC(=O)O,44.7µM*,-21.1%,9.0%[57.1 µM],6.4%[57.1 µM],?,?
NC(=S)NCCC[C@H](N)C(=O)O,56.2µM*,?,15.9%[57.1 µM],3.9%[57.1 µM],·,50.1µM*
Cc1ccc(Cl)cc1NC(=O)Cn1c(=O)oc2cc(S(=O)(=O)N3CCCC3)ccc21,·,-10.9%,14.4%,-1.5%,-13.9%,10.2%
CCN(CC)c1ccc(NC(=S)NC(=O)c2cccs2)cc1,?,-15.7%,79.4µM*,-7.1%[57.1 µM],17.9%,?
S=C(c1ccc(Br)cc1)N1CCN(Cc2ccccc2)CC1,11.2µM*,-12.3%,3.6%,3.3%,-11.8%,?
O=C(CCc1ccc(S(=O)(=O)N2CCOCC2)cc1)N/N=C/c1ccc(O)c(O)c1O,22.4µM*,-18.7%,-26.6%,-17.5%,-4.5%,-1.4%
Cc1cccc(NCCC(=O)c2ccc([N+](=O)[O-])cc2)c1C,-4.3%,15.6%,4.47µM*,0.3%,-1.7%,?
NC(N)=N/N=C/c1ccc(OCc2ccc(Cl)cc2)cc1,22.4µM*,-2.8%,25.7%,13.1%,9.8%,12.7%
COc1cc(C=NCc2ccccc2)ccc1O,·,·,·,·,24.5%,·
CC1(C)CC(=O)C/C(=N/NC(=O)COc2ccc3ccccc3c2Br)C1,15.1%,-6.5%,16.7%,-2.9%,12.5%,-6.2%
CCc1nc2ccc(C(=O)NCCc3ccc(OC)c(OC)c3)cc2nc1CC,1.5%,-4.7%,25.7%[57.1 µM],1.4%[57.1 µM],-19.3%,-5.8%
COc1cc2c(cc1O)CCN[C@@]21CS[C@H]2c3c(OC(C)=O)c(C)c4c(c3C(COC1=O)N1C2C2c3c(cc(C)c(OC)c3O)CC([C@@H]1O)N2C)OCO4 (some centres not stated),?,-20.4%,·,·,22.4µM*,?
CC/C(=C/c1sc2ccc(C)cc2[n+]1CCO)SC,28.2µM*,?,10.6%,-12.7%,9.1%,?
COc1ccc(-c2nc(CS(=O)CC(=O)NC3CCCCC3)c(C)o2)cc1OC (configuration not stated),-2.8%,-7.2%,50.1µM*,7.6%,-14.8%,-10.4%
COc1ccc(C(=O)Nc2nc(C)cc(C)n2)cc1[N+](=O)[O-],6.5%,-2.7%,?,-10.9%,-7.4%,-4.5%
Cc1ccccc1N1CCN(C(=S)c2ccc(-c3ccc([N+](=O)[O-])cc3)o2)CC1,20µM*,-8.6%,11.3%[57.1 µM],-1.9%[57.1 µM],5.3%,?
CCCCC(CC)COC(=O)CC(C(=O)OCC(CC)CCCC)S(=O)(=O)O (configuration not stated),-13.8%,?,·,·,0.9%,25.1µM*
CC/C=C\C/C=C\C/C=C\CCCCCCCCCCCC(=O)O,14.9%,10.8%,·,·,·,50.1µM*
Cc1[nH]c2ccccc2c1CN1CCC(CO)(Cc2ccccc2)CC1,19.5%,1.1%,12.5%,3.3%,-1.6%,16.2%
Cc1ccc2sc(C)[n+](CCC(C)S(=O)(=O)[O-])c2c1 (configuration not stated),39.8µM*,-5.2%,18.8%,-7.7%,4.2%,?
Cc1ccccc1Cn1c(CCCNC(=O)C2CCCCC2)nc2ccccc21,·,-4.6%,1.3%,0.9%,-0.8%,-3.3%
COc1ccccc1CCN1COc2c(cc3c(C)c(C)c(=O)oc3c2C)C1,·,-27.4%,89.1µM*,587.0%,26.6%,19.5%
Cc1cc(C(F)F)n2nc(C(=O)Nc3ccc(C(C)C)cc3)nc2n1,·,0.8%,-5.2%,-14.4%,-12.5%,-11.6%
CCc1ccccc1NC(=O)CCCN1C(=O)C2CC=CCC2C1=O (configuration not stated),6.9%,-2.9%,-6.6%,-0.6%,-2.5%,6.3%
CC(C)CCn1c(O)c(N=Nc2ccccn2)c2ccccc21,-15.7%,-6.3%,-12.7%,-10.2%,7.4%,-13.0%
O=C(Cn1ccnc1)c1ccc(Cl)cc1,13.4%,11.9%,?,-17.6%,11.0%,3.5%
